{"source": "PubChem BioAssay (Tox21)", "note": "Values joined by “and” are separate entries in the source; they are usually repeats but may differ in a detail not shown here. Equal entries are not always repeated. Results filed as inconclusive are left out. The source holds several records for some structures; these can differ, active in one and inactive in another. Active and inactive are the calls of the source. Calls follow the shape of the dose curve; as a rule, active = well fitted cell-killing curve with a large enough effect in the repeat runs; inconclusive = weak or mixed curves, or effect the other way; inactive = no such curve, though single readings can be large or run the other way. % is scaled to controls: 0 for no effect and ±100 for the full control effect; potency is read from the fitted curve at half-maximal effect."}
{"assay": "qHTS assay to identify small molecule agonists of the farnesoid-X-receptor (FXR) signaling pathway - cell viability counter screen (AID 743218); also: nearly all actives have a fitted effect of over 45% in size", "details": "FXR-bla HEK293T viability, CellTiter-Glo luminescence, 16 h; series mostly up to 62.6 µM; viability change, negative = cytotoxic: at the top concentration", "excerpt": "U.S. Tox21 Program National Center for Advancing Translational Sciences [NCATS] NIH Chemical Genomics Center [NCGC] U.S. Environmental Protection Agency [EPA] National Institutes of Environmental Health Sciences [NIEHS] National Toxicology Program [NTP] U.S. Food and Drug Administration [FDA] Tox21 Assay Overview: The farnesoid-X-receptor (FXR), a nuclear hormone receptor, is highly expressed in liver, intestine, kidney and adrenal cortex. Natural ligands of FXR are the bile acids (Cholic acid, Chenodeoxy cholic acid etc). FXR is an important regulator of diverse metabolic pathways, including the bile acid homeostasis, lipid and glucose metabolisms. FXR regulates the expression of target genes by binding either as a monomer or as a heterodimer with the retinoid X receptor (RXR). Numerous studies have reported that FXR exerts protective function during cholestasis, diabetes, liver regeneration, and cancer. To identify compounds that activate FXR signaling, GeneBLAzer FXR-UAS-bla HEK 293T cell line (Invitrogen, Carlsbad, CA) containing a beta-lactamase reporter gene under the control of a UAS response element was used to screen the Tox21 10K compound library. The cytotoxicity of the Tox21 compound library against the FXR-bla cell line was tested in parallel by measuring the cell viability using CellTiter-Glo assay in the same wells.\nTox21 Assay Protocol Summary: FXR-bla cells were dispensed at 5000 cells/5uL/well in 1536-well black wall/clear bottom plates using a Multidrop Combi (Thermo Fisher Scientific, Waltham, MA) dispenser. After the assay plates were incubated at 37 C and 5% CO2 for 5 h, 23 nL of compounds dissolved in DMSO, positive controls or DMSO only was transferred to the assay plate by a Pintool station (Kalypsys, San Diego, CA). The assay plates were incubated at 37C for 16 h. After 1 uL of LiveBLAzerTM B/G FRET substrate was added using a Bioraptr Flying Reagent Dispenser (FRD) workstation (Beckman Coulter, Indianapolis, IN), the plates were incubated at room temperature for 2 h, and fluorescence intensity was measured by an Envision plate reader (PerkinElmer, Shelton, CT). For cell viability readout that measures cytotoxicity, 4uL/well of CellTiter-Glo reagent was added into the assay plates using a Bioraptr FRD. After 30 min incubation at room temperature, the luminescence intensity in the plates was measured using a ViewLux plate reader (PerkinElmer)."}
{"smiles": "COc1cccc(CCc2ccccc2OCC(CN(C)C)OC(=O)CCC(=O)O)c1", "note": "(stereo not given)", "viability change, negative = cytotoxic": "-22.5% (inactive)"}
{"smiles": "COC(=O)CC#N", "viability change, negative = cytotoxic": "3.6% [at 81.1 µM] (inactive)"}
{"smiles": "CCCCCCCC/C=C/CCCOC(C)=O", "viability change, negative = cytotoxic": "-2.15% (inactive)"}
{"smiles": "COC(=O)NCCC[Si](OC)(OC)OC", "viability change, negative = cytotoxic": "3.16% (inactive)"}
{"smiles": "C=CC(=O)OCCC#N", "viability change, negative = cytotoxic": "-21% [at 81.1 µM] (inactive)"}
{"smiles": "CC(C)c1ccc(O)c(C(C)C)c1", "viability change, negative = cytotoxic": "1.37% (inactive)"}
{"smiles": "C=C(c1ccc(C(=O)O)cc1)c1cc2c(cc1C)C(C)(C)CCC2(C)C", "Potency": "24.5 µM (active)"}
{"smiles": "C/C=C/C=N/NC(=O)c1ccncc1", "viability change, negative = cytotoxic": "-10.4% (inactive)"}
{"smiles": "O[C@@H](c1cc(C(F)(F)F)nc2c(C(F)(F)F)cccc12)[C@H]1CCCCN1", "Potency": "13.3 µM (active)"}
{"smiles": "Cc1ccc2ccc3cccc4ccc1c2c34", "viability change, negative = cytotoxic": "2.82% (inactive)"}
{"smiles": "C[C@@]12C(=O)OC(=O)[C@]1(C)C1CCC2O1", "Potency": "11.9 µM (active)"}
{"smiles": "Cc1cc2c(C(C)C)c(O)c(O)c(C=O)c2c(O)c1-c1c(C)cc2c(C(C)C)c(O)c(O)c(C=O)c2c1O", "Potency": "10.6 µM (active)"}
{"smiles": "CN1[C@@H]2CC[C@H]1CC(OC(=O)C(CO)c1ccccc1)C2", "note": "(stereo not given in full)", "viability change, negative = cytotoxic": "-4.47% (inactive)"}
{"smiles": "CCCCCCOc1cc(C)c(O)c(C)c1C", "viability change, negative = cytotoxic": "17.8% [at 81.1 µM] (inactive)"}
{"smiles": "CCCC(CC)CCCCCCCN", "note": "(stereo not given)", "viability change, negative = cytotoxic": "-5.11% [at 81.1 µM] (inactive)"}
{"smiles": "O=C1c2c(O)ccc([N+](=O)[O-])c2C(=O)c2c([N+](=O)[O-])ccc(O)c21", "Potency": "54.4 µM (active)"}
{"smiles": "CCOC(=O)COc1ccc(C)cc1", "viability change, negative = cytotoxic": "4.89% (inactive)"}
{"smiles": "Clc1ccccc1CN1CCc2sccc2C1", "viability change, negative = cytotoxic": "3.73% (inactive)"}
{"smiles": "CCOC(=O)N1CCC(=C2c3ccc(Cl)cc3CCc3cccnc32)CC1", "Potency": "21.9 µM (active)"}
{"smiles": "SCCCCCCCCS", "viability change, negative = cytotoxic": "22.2% (inactive)"}
{"smiles": "Cc1c(C(=O)O)cccc1[N+](=O)[O-]", "viability change, negative = cytotoxic": "-7.32% [at 81.1 µM] (inactive)"}
{"smiles": "CN1[C@@H]2CC[C@@H]1CC(OC(=O)C(CO)c1ccccc1)C2", "note": "(stereo not given in full)", "viability change, negative = cytotoxic": "-16% (inactive)"}
{"smiles": "CCNc1nc(NC(C)CC)nc(OC)n1", "note": "(stereo not given)", "viability change, negative = cytotoxic": "1.33% (inactive)"}
{"smiles": "CN(C)c1ccc(N=NS(=O)(=O)O)cc1", "viability change, negative = cytotoxic": "-19.7% (inactive)"}
{"smiles": "O=C(O)CCCCCCC(=O)O", "viability change, negative = cytotoxic": "-4.69% [at 81.1 µM] (inactive)"}
{"smiles": "CCCOc1sc(C(=O)N2CCC(c3cc(CN)ccc3F)CC2)c(C)c1Br", "Potency": "25.2 µM (active)"}
{"smiles": "CC(NCCC(c1ccccc1)c1ccccc1)c1ccccc1", "note": "(stereo not given)", "Potency": "23.7 µM (active)"}
{"smiles": "Nc1ccc2cc3ccc(N)cc3nc2c1", "Potency": "3.89 µM (active) and inactive"}
{"smiles": "Cc1occc1SSc1ccoc1C", "viability change, negative = cytotoxic": "-24.7% (inactive)"}
{"smiles": "C=CC(=O)OCC(O)COc1ccccc1", "note": "(stereo not given)", "Potency": "34.7 µM (active)"}
{"smiles": "CCCCCCC(C)OC(=O)COc1nc(F)c(Cl)c(N)c1Cl", "note": "(stereo not given)", "viability change, negative = cytotoxic": "2.33% (inactive)"}
{"smiles": "O=C1NC2CCCCN2C12CCN(CCCN1c3ccccc3CCc3ccc(Cl)cc31)CC2", "note": "(stereo not given)", "Potency": "23.7 µM (active)"}
{"smiles": "Cc1oc(-c2ccccc2)nc1CCOc1ccc(C[C@H](Nc2ccccc2C(=O)c2ccccc2)C(=O)O)cc1", "Potency": "34.7 µM (active)"}
{"smiles": "CNC(=S)NN", "viability change, negative = cytotoxic": "-3.14% (inactive)"}
{"smiles": "CCN1CCN(c2cc(-c3ccc(F)cc3)c3c(n2)CCCCCC3)CC1", "viability change, negative = cytotoxic": "-11.8% [at 29.1 µM] (inactive)"}
{"smiles": "CC1=C(/C=C/C(C)=C/C=C/C(C)=C/C(=O)Nc2ccc(O)cc2)C(C)(C)CCC1", "Potency": "44.8 µM (active) and 11.9 µM (active)"}
{"smiles": "CN1CCN(C2Cc3ccccc3Sc3ccc(Cl)cc32)CC1", "note": "(stereo not given)", "Potency": "26.6 µM (active)"}
{"smiles": "Clc1ccc(C(Cn2ccnc2)OCc2ccsc2Cl)c(Cl)c1", "note": "(stereo not given)", "Potency": "18.8 µM (active)"}
{"smiles": "CCCCCCCCCCCCCCCC", "viability change, negative = cytotoxic": "-15.2% (inactive)"}
{"smiles": "CCCCCCCC/C=C\\CCCCCCCC(=O)N(C)CC(=O)O", "Potency": "38.9 µM (active)"}
